Results as given in PubChem BioAssay.
The source made the active and inactive calls.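 How the source made its calls: active means luciferase signal above three times the same-plate solvent-only control wells; inactive means the rest.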

Biological target: Mitogen-activated protein kinase 7 (Homo sapiens) (UniProt Q13164)
Test: ERK5 transactivation activators in reporter cells, primary screen, cell-based, HTS (AID 1508626);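 further: luciferase driven by Gal4-ERK5 fusion binding five Gal4 sites before minimal TATA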
Settings: HeLa Gal4-ERK5 transactivation, 18 h, at 5 µM, hits give high values

Sequence of Mitogen-activated protein kinase 7 (Homo sapiens) (Q13164 whole entry, looked up, the tested form may be a part): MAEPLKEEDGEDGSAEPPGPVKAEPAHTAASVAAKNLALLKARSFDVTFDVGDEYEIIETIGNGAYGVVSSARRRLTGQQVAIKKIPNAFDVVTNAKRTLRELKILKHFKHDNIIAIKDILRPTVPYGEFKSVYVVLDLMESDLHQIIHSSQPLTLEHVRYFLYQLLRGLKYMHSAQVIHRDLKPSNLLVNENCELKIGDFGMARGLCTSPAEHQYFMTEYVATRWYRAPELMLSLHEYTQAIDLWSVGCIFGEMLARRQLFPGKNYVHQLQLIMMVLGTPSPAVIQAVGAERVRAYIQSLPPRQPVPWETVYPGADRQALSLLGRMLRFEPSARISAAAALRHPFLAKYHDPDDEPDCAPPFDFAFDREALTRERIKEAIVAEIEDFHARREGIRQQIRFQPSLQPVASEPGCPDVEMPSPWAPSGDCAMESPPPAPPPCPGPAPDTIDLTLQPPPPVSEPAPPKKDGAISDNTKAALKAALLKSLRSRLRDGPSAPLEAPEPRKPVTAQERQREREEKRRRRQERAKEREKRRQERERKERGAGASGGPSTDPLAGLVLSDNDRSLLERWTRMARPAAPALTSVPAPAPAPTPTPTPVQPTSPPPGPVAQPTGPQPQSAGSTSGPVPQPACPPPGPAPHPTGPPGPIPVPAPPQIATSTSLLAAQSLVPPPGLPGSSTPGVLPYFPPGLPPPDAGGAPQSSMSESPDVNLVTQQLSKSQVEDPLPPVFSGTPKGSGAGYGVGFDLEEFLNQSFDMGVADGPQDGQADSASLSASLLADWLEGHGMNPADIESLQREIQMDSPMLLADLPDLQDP

Luciferase signal, inactive:
O=C(Cn1ccnc1[N+](=O)[O-])NCCO 76 AU, Cc1[nH]c(C)c(Cl)c(=O)c1Cl 48 AU, CCN1CCN(c2cc3c(cc2F)c(=O)c(C(=O)O)cn3C2CC2)CC1 144 AU, CC(=O)Nc1ccc(OCC(O)CNC(C)C)cc1 (centres undefined) 24 AU, Cc1ccc(C(=O)c2ccc(CC(=O)O)n2C)cc1 84 AU, COc1cc(N)c(Cl)cc1C(=O)NC1CCN(Cc2ccccc2)CC1 48 AU, O=C(O)P(=O)(O)O 16 AU, CCCCCCCCCCCCCCCCOP(=O)([O-])OCC[N+](C)(C)C 132 AU, NC(=NCCCCCCN=C(N)/N=C(\N)Nc1ccc(Cl)cc1)/N=C(\N)Nc1ccc(Cl)cc1 32 AU, CC1(C)S[C@@H]2[C@H](NC(=O)[C@H](N)c3ccccc3)C(=O)N2[C@H]1C(=O)O 44 AU, CC1CCc2cc(F)cc3c(=O)c(C(=O)O)cn1c23 (centres undefined) 60 AU, CC1(C)O[C@@H]2C[C@H]3[C@@H]4CCC5=CC(=O)CC[C@]5(C)[C@@]4(F)[C@@H](O)C[C@]3(C)[C@]2(C(=O)CCl)O1 112 AU, CCN(CC)C(=O)N1CCN(C)CC1 60 AU, CN1C(C)(C)CCCC1(C)C 68 AU, CC(C(=O)O)c1ccc(C(=O)c2cccs2)cc1 (centres undefined) 92 AU, NC(N)=Nc1nc(CSCC/C(N)=N/S(N)(=O)=O)cs1 72 AU, CC(=O)OC/C=C(C)/C=C/C=C(C)/C=C/C1=C(C)CCCC1(C)C 96 AU, CN(C)/N=N/c1nc[nH]c1C(N)=O 28 AU, C[C@@](Cc1ccc(O)c(O)c1)(NN)C(=O)O 56 AU, O=C1c2ccccc2C(=O)c2c1ccc(O)c2O 36 AU, CC(C)NCC(O)c1ccc2ccccc2c1 (centres undefined) 36 AU, COc1cc(C(=O)NCc2ccc(OCCN(C)C)cc2)cc(OC)c1OC 48 AU, CC(C)(Oc1ccc(Cl)cc1)C(=O)O 72 AU

Luciferase signal, active:
Cn1c(=O)c2c(ncn2CCO)n(C)c1=O 196 AU
